Measurements from PubChem BioAssay (Tox21).
Inconclusive results are not listed. Unmarked numbers belong to inactive results. Active and inactive are the calls of the source. Calls come from the whole dose curve; as a rule, active = well fitted inhibition curve with a large enough effect in the repeat runs; inconclusive = weak or mixed curves; inactive = flat fitted curve, though single readings scatter.

The compounds below were run against Luciferin 4-monooxygenase (Photinus pyralis) (UniProt P08659) (assay: qHTS assay to identify small molecule inhibitors of firefly luciferase (AID 1224835; note: nearly all actives have a fitted effect of over 25% in size)). Details: purified P. pyralis luciferase, luminescence inhibition; series mostly up to 115 µM; activity change, negative = inhibition: at the top concentration.
Chain of Luciferin 4-monooxygenase (Photinus pyralis) (P08659 whole entry, looked up): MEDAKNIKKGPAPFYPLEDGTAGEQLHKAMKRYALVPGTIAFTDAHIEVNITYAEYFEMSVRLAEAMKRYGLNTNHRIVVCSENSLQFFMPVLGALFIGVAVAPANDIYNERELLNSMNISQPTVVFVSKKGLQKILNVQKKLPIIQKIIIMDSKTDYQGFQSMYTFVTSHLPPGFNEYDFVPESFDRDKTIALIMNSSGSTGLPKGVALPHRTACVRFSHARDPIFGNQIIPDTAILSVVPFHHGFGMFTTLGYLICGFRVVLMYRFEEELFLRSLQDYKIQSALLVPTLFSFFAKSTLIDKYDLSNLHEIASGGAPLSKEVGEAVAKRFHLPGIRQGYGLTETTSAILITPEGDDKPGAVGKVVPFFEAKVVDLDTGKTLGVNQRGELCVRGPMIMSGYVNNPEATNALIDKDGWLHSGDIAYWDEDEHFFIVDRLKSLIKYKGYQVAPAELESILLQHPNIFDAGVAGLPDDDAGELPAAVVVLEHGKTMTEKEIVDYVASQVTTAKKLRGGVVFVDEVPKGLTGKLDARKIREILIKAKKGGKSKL
Outline: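 Quantitative HTS format; KM concentrations of both substrates. Purified P. pyralis FLuc activity quantified from luminescence images.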
% is set by controls: 0 for no effect and ±100 for the full control effect; potency is the fitted concentration of half-maximal effect.

Q: Which activity change, negative = inhibition does the source give for `C[C@@H]1CN(c2c(F)c(N)c3c(=O)c(C(=O)O)cn(C4CC4)c3c2F)C[C@H](C)N1` here?
A: 0.766% [at 23.6 µM]

Q: Which “activity change, negative = inhibition” value does the source give for `COc1nc(C)nc(NC(=O)NS(=O)(=O)c2ccccc2OCCCl)n1` here?
A: 7.84%

Q: How did the “activity change, negative = inhibition” value turn out when `Cc1ccsc1C(=CCCN1CCC[C@@H](C(=O)O)C1)c1sccc1C` was run?
A: -3.1% [at 52.9 µM]

Q: Which “activity change, negative = inhibition” value does the source give for `C=CCCC=C` here?
A: 0.13%

Q: For `CN1C(=O)CC(c2ccccc2)C1=O` (centres undefined), which “activity change, negative = inhibition” value is on record?
A: 1.32% [at 52.9 µM]

Q: How did the “activity change, negative = inhibition” value turn out when `O=C(O)c1cccc(Cl)c1Cl` was run?
A: -8.51%

Q: With `OCC(CBr)(CBr)CBr` as the compound, how does the Potency read?
A: 70.7 µM (active)

Q: Which “activity change, negative = inhibition” value does the source give for `CCC(=O)c1ccc2c(c1)N(CCCN(C)C)c1ccccc1S2` here?
A: 1.17% [at 52.9 µM]

Q: With `CC(C)(C)c1ccc(OC(=O)c2ccccc2O)cc1` as the compound, how does the Potency read?
A: 1.78 µM (active)

Q: Which activity change, negative = inhibition does the source give for `CN(C)C(=O)NC1(c2ccccc2)CCN(CCC[C@]2(c3ccc(Cl)c(Cl)c3)CCCN(C(=O)c3ccccc3)C2)CC1` here?
A: -2.4% [at 23.6 µM]

Q: How did the “activity change, negative = inhibition” value turn out when `Oc1ccccc1F` was run?
A: 0.674%

Q: How did the “activity change, negative = inhibition” value turn out when `CC(C)(C)C1CCCCC1=O` (centres undefined) was run?
A: 4.37%

Q: Which “activity change, negative = inhibition” value does the source give for `C/C(=N\O)[C@@H](C)NCC(C)(C)CN[C@H](C)/C(C)=N/O` here?
A: 0.167% [at 52.9 µM]

Q: `Cc1ncc(CO)c(CN)c1O` was tested. Which “activity change, negative = inhibition” value did it give?
A: -0.353% [at 52.9 µM]

Q: Which “activity change, negative = inhibition” value does the source give for `Cc1nc(N)nc(N)c1-c1ccc(Cl)c(Cl)c1` here?
A: 1.01% [at 52.9 µM]

Q: `CCOc1ccc(OCC)c(Cl)c1` was tested. Which “activity change, negative = inhibition” value did it give?
A: -11.9%

Q: For `CC1(O)CSC(C)(O)CS1` (centres undefined), which “activity change, negative = inhibition” value is on record?
A: -0.205%

Q: `CCN(CC)CCOc1ccc(Cc2ccccc2)cc1` was tested. Which “activity change, negative = inhibition” value did it give?
A: -1.45% [at 52.9 µM]

Q: `CN1CCN(N)CC1` was tested. Which “activity change, negative = inhibition” value did it give?
A: 0.407% [at 52.9 µM]

Q: How did the “activity change, negative = inhibition” value turn out when `O=S(=O)(O)C(F)(F)F` was run?
A: -3.23%

Q: For `COC(=O)C(C)O` (centres undefined), which “activity change, negative = inhibition” value is on record?
A: 3%

Q: Which “activity change, negative = inhibition” value does the source give for `CCOc1ccc(NS(=O)(=O)c2ccc(N)cc2)nn1` here?
A: 4.53% [at 52.9 µM]

Q: With `Cc1ccc(C(C)C)cc1O` as the compound, how does the “activity change, negative = inhibition” value read?
A: -12.4%

Q: How did the “activity change, negative = inhibition” value turn out when `CCCCCCn1c(=O)c2c(ncn2C)n(C)c1=O` was run?
A: 0.924% [at 52.9 µM]
